For part of these data: Results with a measured potency or affinity are listed apart. Calls of active or inactive are those of the source.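 Rule for the calls, unless noted: active = fluorescence ratio normalized to control raised more than 50% in primary screen plus both repeat runs; inactive = the rest.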
Key:
[1] = system: TRPC4 beta (transient receptor potential cation channel C4), mouse; assay: activators of mouse TRPC4 channel, confirmation, cell-based, Fluo4 calcium, HEK293 TRPC4beta/mu-opioid, duplicates, 10 µM (AID 2426); details: Fluo4 calcium fluorescence, at 10 µM; active compounds read high;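 for activation: percent rise of integrated ratio over buffer wells lacking compound which define 0%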
[2] = system: transient receptor potential cation channel C4 beta (TRPC4), mouse; assay: activators of mouse TRPC4 channel, confirmation, cell-based, second round, Fluo4, HEK293 TRPC4beta/mu-opioid, 1 µM (AID 2461;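 active = primary screen active and over 50% activation in each of two duplicate runs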); details: Fluo4 calcium fluorescence, at 1 µM; active compounds read high
[3] = system: TRPC4 (transient receptor potential cation channel C4 beta), mouse; assay: positive allosteric modulators of mouse TRPC4, confirmation, cell-based, second round, Fluo-4, HEK293 TRPC4beta/mu-opioid, 1 µM (AID 2554;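 active = primary screen hit whose fluorescence ratio, in both repeats, exceeds the weak agonist control mean by 3 SD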); details: DAMGO EC20, Fluo-4 calcium flux, at 1 µM; active compounds read high
[4] = system: TRPC4 beta (transient receptor potential cation channel C4), mouse; assay: positive allosteric modulators of mouse TRPC4, confirmation, cell-based, Fluo-4, HEK293 TRPC4beta/mu-opioid (AID 2555;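 active = primary screen hit whose calcium fluorescence ratio, in both repeats, exceeds the weak agonist control mean by 3 SD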); details: DAMGO EC20, Fluo-4 calcium flux, at 10 µM; active compounds read high
[5] = molecular target: Short transient receptor potential channel 4 (Mus musculus) (UniProt Q9QUQ5); assay: inhibitors of mouse TRPC4 channel, confirmation, cell-based, Fluo4, HEK293 TRPC4beta/mu-opioid (AID 2636;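 active = calcium signal cut by more than 3 SD below the full-agonist control yet still positive, in both repeats and the earlier primary screen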); details: DAMGO, Fluo4 calcium flux, at 10 µM; active compounds read high
Sequence of Short transient receptor potential channel 4 (Mus musculus) (Q9QUQ5 whole entry, looked up): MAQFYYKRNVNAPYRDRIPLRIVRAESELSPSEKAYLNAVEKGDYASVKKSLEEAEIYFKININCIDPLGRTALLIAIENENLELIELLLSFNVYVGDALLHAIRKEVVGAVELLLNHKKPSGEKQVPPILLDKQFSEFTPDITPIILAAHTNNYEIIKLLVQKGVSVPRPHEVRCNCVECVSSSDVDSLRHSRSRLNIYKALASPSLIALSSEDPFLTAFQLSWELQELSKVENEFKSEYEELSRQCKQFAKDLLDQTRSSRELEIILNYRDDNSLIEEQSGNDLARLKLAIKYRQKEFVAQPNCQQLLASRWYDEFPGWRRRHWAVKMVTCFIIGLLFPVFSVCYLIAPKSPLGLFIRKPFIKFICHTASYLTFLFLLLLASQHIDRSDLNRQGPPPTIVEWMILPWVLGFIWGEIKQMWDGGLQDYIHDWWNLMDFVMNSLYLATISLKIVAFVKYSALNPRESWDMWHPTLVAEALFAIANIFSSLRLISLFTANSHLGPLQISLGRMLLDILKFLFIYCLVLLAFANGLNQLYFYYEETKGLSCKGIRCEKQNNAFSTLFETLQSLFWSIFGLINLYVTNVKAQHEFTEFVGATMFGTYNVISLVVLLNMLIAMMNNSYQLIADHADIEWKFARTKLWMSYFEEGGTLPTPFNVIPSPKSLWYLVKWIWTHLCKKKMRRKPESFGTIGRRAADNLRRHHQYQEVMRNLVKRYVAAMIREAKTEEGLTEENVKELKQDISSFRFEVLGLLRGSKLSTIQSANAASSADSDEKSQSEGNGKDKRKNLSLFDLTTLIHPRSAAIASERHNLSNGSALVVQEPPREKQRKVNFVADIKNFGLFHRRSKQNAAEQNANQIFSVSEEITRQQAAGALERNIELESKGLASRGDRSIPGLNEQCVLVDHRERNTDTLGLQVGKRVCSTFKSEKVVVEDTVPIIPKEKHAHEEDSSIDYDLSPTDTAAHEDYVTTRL

[6] = molecular target: Short transient receptor potential channel 4 (Mus musculus) (UniProt Q9QUQ5); assay: inhibitors of mouse TRPC4 channel, confirmation, cell-based, second round, Fluo4, HEK293 TRPC4beta/mu-opioid, 1 µM (AID 2637;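 active = calcium signal ratio cut to more than 3 SD under the fully stimulated control mean yet still positive, in both repeats and the primary screen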); details: Fluo4 calcium flux, DAMGO, at 1 µM; active compounds read high
[7] = molecular target: Short transient receptor potential channel 4 (Mus musculus) (UniProt Q9QUQ5); assay: mouse TRPC4 channel activators, dose response, cell-based, HEK293 TRPC4/mu-opioid, Fluo-4 calcium (AID 434937;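 active = primary screen activator hit with a dose response curve and TRPC4 channel activation at any tested dose; inactive = no activation, no dose response, or not a primary hit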)
[8] = molecular target: Short transient receptor potential channel 4 (Mus musculus) (UniProt Q9QUQ5); assay: TRPC4 positive allosteric modulators, dose response, cell-based, HEK293 TRPC4/mu-opioid, Fluo-4 calcium, EC20 DAMGO (AID 434941;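 active = earlier screen potentiator hit that boosts the TRPC4 ion channel at some dose, with a dose response; inactive = no potentiation, no dose response, or not a prior hit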;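 note: calcium entry triggered by an EC20 dose of DAMGO at the co-expressed mu-opioid receptor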)
[9] = molecular target: Short transient receptor potential channel 4 (Mus musculus) (UniProt Q9QUQ5); assay: mouse TRPC4 channel inhibitors, dose response, cell-based, HEK293 TRPC4/mu-opioid, Fluo-4 calcium (AID 434942;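 active = primary screen inhibitor hit that blocks the TRPC4 channel at some tested dose, yielding a dose curve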)
[10] = molecular target: Short transient receptor potential channel 6 (Mus musculus) (UniProt Q61143); assay: inhibition of mouse TRPC6 channel, confirmation, selectivity assay for TRPC4 inhibitor project, cell-based, HEK293, membrane potential dye, duplicate (AID 434948;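 active = active in primary screen and both duplicates, each dropping signal beyond three positive-control SD with fluorescence still positive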); details: HEK293 TRPC6, membrane potential dye fluorescence, at 10 µM, stimulated with maximal-effect acetylcholine; active compounds read high
Sequence of Short transient receptor potential channel 6 (Mus musculus) (Q61143 whole entry, looked up): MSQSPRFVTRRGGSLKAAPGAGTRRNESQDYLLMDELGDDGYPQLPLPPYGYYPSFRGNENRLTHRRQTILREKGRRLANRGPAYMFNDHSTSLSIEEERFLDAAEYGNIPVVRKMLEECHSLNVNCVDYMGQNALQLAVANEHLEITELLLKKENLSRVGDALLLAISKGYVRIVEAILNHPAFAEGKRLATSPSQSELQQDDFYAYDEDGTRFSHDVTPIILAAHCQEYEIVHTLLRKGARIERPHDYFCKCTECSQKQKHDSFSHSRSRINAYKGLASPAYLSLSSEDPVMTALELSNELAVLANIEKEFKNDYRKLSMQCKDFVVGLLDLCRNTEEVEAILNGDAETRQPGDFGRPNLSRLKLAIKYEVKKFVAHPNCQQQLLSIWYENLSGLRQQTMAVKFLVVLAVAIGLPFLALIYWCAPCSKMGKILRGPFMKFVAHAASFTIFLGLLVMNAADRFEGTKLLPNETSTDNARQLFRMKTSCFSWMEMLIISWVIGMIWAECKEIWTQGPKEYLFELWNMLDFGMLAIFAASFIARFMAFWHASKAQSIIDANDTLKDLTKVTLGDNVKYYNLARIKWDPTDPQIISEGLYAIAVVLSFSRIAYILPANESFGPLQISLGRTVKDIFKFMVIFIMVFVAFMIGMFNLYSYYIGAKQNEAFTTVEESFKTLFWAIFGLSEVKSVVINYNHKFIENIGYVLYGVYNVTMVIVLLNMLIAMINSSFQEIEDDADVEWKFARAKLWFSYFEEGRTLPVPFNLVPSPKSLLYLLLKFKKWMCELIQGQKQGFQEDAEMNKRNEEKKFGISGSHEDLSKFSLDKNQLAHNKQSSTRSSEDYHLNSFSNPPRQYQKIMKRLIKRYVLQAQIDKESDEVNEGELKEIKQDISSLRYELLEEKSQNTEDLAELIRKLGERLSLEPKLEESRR

[11] = molecular target: Short transient receptor potential channel 6 (Mus musculus) (UniProt Q61143); assay: activation of mouse TRPC6 channel, confirmation, selectivity assay for TRPC4 activator project, cell-based, HEK293, membrane potential dye, duplicate (AID 434950;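 active = membrane potential signal rise above negative control mean plus 3 SD in both duplicates, also active in the earlier TRPC4 screen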;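 for activation: 0% = buffer only wells and 100% = acetylcholine maximal-effect wells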); details: HEK293 TRPC6, membrane potential fluorescence, at 10 µM; active compounds read high
[12] = molecular target: Short transient receptor potential channel 6 (Mus musculus) (UniProt Q61143); assay: TRPC6 potentiation by TRPC4 potentiator hits, confirmation, selectivity assay for TRPC4 potentiator project, HEK293 cells, membrane potential dye, duplicate (AID 434952;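 active = compound raising the membrane signal above positive-control mean plus 3 SD in both repeats, and a primary screen hit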); details: HEK293 TRPC6, membrane potential dye fluorescence, at 10 µM, maximal acetylcholine added after compound; active compounds read high
[13] = molecular target: Short transient receptor potential channel 4 (Mus musculus) (UniProt Q9QUQ5); assay: calcium flux activators in TRPC4/5HT1a cells, counter-screen for TRPC4 activator project, cell-based, second counter screen, HEK293 TRPC4/5HT1a, Fluo-4 (AID 434977;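 active = calcium signal rise above buffer-control mean plus 5 SD in both duplicates, and also a hit in the primary screen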;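 for activation: plate controls were assay buffer for no effect and maximal serotonin response for full effect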); details: Fluo-4 calcium flux, at 10 µM; active compounds read high
[14] = calcium flux inhibitors in TRPC4/5HT1a cells, confirmation, counter-screen for TRPC4 inhibitor project, cell-based, second counter screen, HEK293 TRPC4/5HT1a, Fluo-4 (AID 434978;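 active = primary screen active whose calcium signal fell more than 3 SD beyond the full-serotonin control mean in both duplicate plates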;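 note: serotonin given first at submaximal then at maximal dose after compound preincubation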); details: Fluo-4 calcium flux, at 10 µM, serotonin added to trigger calcium flux; active compounds read high
[15] = system: TRPC4 (mouse), co-expressed with 5HT1a in HEK293; assay: calcium flux potentiators in TRPC4/5HT1a cells, confirmation, counter-screen for TRPC4 potentiator project, cell-based, second counter screen, HEK293 TRPC4/5HT1a, Fluo-4 (AID 434979;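 active = signal rise over 3 SD above mean of control wells given weak agonist, in both repeats and first screen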); details: Fluo-4 calcium flux, at 10 µM, serotonin added at its EC20 dose; active compounds read high
[16] = calcium flux activation in mu-opioid HEK293 cells, confirmation, counter-screen for TRPC4 activator project, cell-based, HEK293 mu-opioid receptor line (AID 449723;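 active = hit in primary screen, with calcium signal over 5 SD above buffer well mean in both duplicates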;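 note: counter screen cells carry the mu-opioid receptor alone and lack TRPC4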); details: Fluo-4 calcium fluorescence, at 10 µM; active compounds read high
[17] = calcium flux enhancement in mu-opioid HEK293 cells, confirmation, counter-screen for TRPC4 allosteric potentiator project, cell-based, HEK293 mu-opioid receptor line (AID 449724;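 active = calcium signal rise more than 3 SD above the low-dose agonist control mean, in both duplicate plates and the primary screen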); details: Fluo-4 calcium flux, at 10 µM, compound added before EC20 DAMGO stimulus; active compounds read high

O=S(=O)(c1ccc(Oc2ccc(Br)cc2)cc1)N1CCOCC1
inactive: outcome [1] | outcome [2] | outcome [3] | outcome [4] | outcome [5] | outcome [6] | outcome [7] | outcome [8] | outcome [9] | outcome [10] | outcome [11] | outcome [12] | outcome [13] | outcome [14] | outcome [15] | outcome [16] | outcome [17]

CCCCN(C)CCNC(=O)c1c[nH]c2ccc(S(=O)(=O)N(CC)CC)cc2c1=O
inactive: outcome [1] | outcome [2] | outcome [3] | outcome [5] | outcome [6] | outcome [7] | outcome [8] | outcome [9] | outcome [10] | outcome [11] | outcome [12] | outcome [13] | outcome [14] | outcome [16] | outcome [17]
active: potentiation [4] 46% | potentiation [15] 26.4%

CCN(CCNC(=O)C1CCCN(c2ncnc3c2nc2n3CCCCC2)C1)Cc1ccccc1 (stereo not given)
inactive: outcome [1] | outcome [2] | outcome [5] | outcome [6] | outcome [7] | outcome [8] | outcome [9] | outcome [10] | outcome [11] | outcome [12] | outcome [13] | outcome [14] | outcome [15] | outcome [16] | outcome [17]
active: potentiation [3] 18% | potentiation [4] 10%

CC(OC(=O)Cn1cnc2c1c(=O)n(C)c(=O)n2C)C(=O)Nc1ccc(Cl)cc1 (stereo not given)
inactive: outcome [1] | outcome [2] | outcome [3] | outcome [4] | outcome [5] | outcome [6] | outcome [7] | outcome [8] | outcome [9] | outcome [10] | outcome [11] | outcome [12] | outcome [13] | outcome [14] | outcome [15] | outcome [16] | outcome [17]

Cc1cc(Cl)cc(C)c1OCCCCCn1ccnc1
active: activation [1] 88% | activation [11] 47% | activation [13] 34%
inactive: outcome [2] | outcome [3] | outcome [4] | outcome [5] | outcome [6] | outcome [7] | outcome [8] | outcome [9] | outcome [10] | outcome [12] | outcome [14] | outcome [15] | outcome [16] | outcome [17]

Cc1ccc(/C=C/C(=O)NC2CCCCCCC2)o1
active: potentiation [4] 16% | potentiation [15] 19.1%
inactive: outcome [1] | outcome [2] | outcome [3] | outcome [5] | outcome [6] | outcome [7] | outcome [8] | outcome [9] | outcome [10] | outcome [11] | outcome [12] | outcome [13] | outcome [14] | outcome [16] | outcome [17]

Cc1cc(OCC(=O)NNC(=S)NC(=O)c2ccc(Br)o2)ccc1Cl
inactive: outcome [1] | outcome [2] | outcome [3] | outcome [5] | outcome [6] | outcome [7] | outcome [8] | outcome [9] | outcome [10] | outcome [11] | outcome [12] | outcome [13] | outcome [14] | outcome [15] | outcome [16] | outcome [17]
active: potentiation [4] 10%

Cc1ccc(CS(=O)(=O)CCC(=O)NCCC2=CCCCC2)cc1
inactive: outcome [1] | outcome [2] | outcome [4] | outcome [5] | outcome [6] | outcome [7] | outcome [8] | outcome [9] | outcome [10] | outcome [11] | outcome [12] | outcome [13] | outcome [14] | outcome [16] | outcome [17]
active: potentiation [3] 14% | potentiation [15] 18.2%

CCN1C2=NCCCN2c2cc(C)c(C)cc21
inactive: outcome [1] | outcome [2] | outcome [3] | outcome [4] | outcome [5] | outcome [6] | outcome [7] | outcome [8] | outcome [9] | outcome [10] | outcome [11] | outcome [12] | outcome [13] | outcome [14] | outcome [15] | outcome [16] | outcome [17]

CC(C)c1ccc(C(C)NCCS(=O)(=O)c2ccc(Br)cc2)cc1 (stereo not given)
inactive: outcome [1] | outcome [2] | outcome [3] | outcome [4] | outcome [5] | outcome [6] | outcome [7] | outcome [8] | outcome [9] | outcome [10] | outcome [11] | outcome [12] | outcome [13] | outcome [14] | outcome [16] | outcome [17]
active: potentiation [15] 21.2%

Cn1c(=O)c2c(nc(CN3CCc4ccccc4C3)n2Cc2ccccc2)n(C)c1=O
active: potentiation [3] 40% | potentiation [15] 97.6%
inactive: outcome [1] | outcome [2] | outcome [4] | outcome [5] | outcome [6] | outcome [7] | outcome [8] | outcome [9] | outcome [10] | outcome [11] | outcome [12] | outcome [13] | outcome [14] | outcome [16] | outcome [17]

CN(Cc1ccccc1)C(=O)c1oc(=O)c2ccccc2c1-c1ccccc1
active: potentiation [15] 9.58%
inactive: outcome [1] | outcome [2] | outcome [3] | outcome [4] | outcome [5] | outcome [6] | outcome [7] | outcome [8] | outcome [9] | outcome [10] | outcome [11] | outcome [12] | outcome [13] | outcome [14] | outcome [16] | outcome [17]

CC(C)c1ccc(OCc2ccc(C(=O)N3CCCC3)o2)cc1
inactive: outcome [1] | outcome [2] | outcome [3] | outcome [5] | outcome [6] | outcome [7] | outcome [8] | outcome [9] | outcome [10] | outcome [11] | outcome [12] | outcome [13] | outcome [14] | outcome [15] | outcome [16] | outcome [17]
active: potentiation [4] 39%

COCCNC(=O)/C(C#N)=C/c1cc(C(C)C)c(OC)cc1C
inactive: outcome [1] | outcome [2] | outcome [3] | outcome [5] | outcome [6] | outcome [7] | outcome [8] | outcome [9] | outcome [10] | outcome [11] | outcome [12] | outcome [13] | outcome [14] | outcome [16] | outcome [17]
active: potentiation [4] 14% | potentiation [15] 20.4%

COc1ccc(CN2CCN(c3nc4ccccc4s3)CC2)cc1
active: potentiation [15] 12.4%
inactive: outcome [1] | outcome [2] | outcome [3] | outcome [4] | outcome [5] | outcome [6] | outcome [7] | outcome [8] | outcome [9] | outcome [10] | outcome [11] | outcome [12] | outcome [13] | outcome [14] | outcome [16] | outcome [17]

From PubChem BioAssay
